A selection: hits, their analogues and other compounds. The true share with any hit is near 11%.
SW480 rerep: inducers of DNA re-replication in SW480 colon cancer cells | SW480 DNA re-replication, Hoechst DNA content imaging, 48 h | Potency, µM (doses to about 46.1 µM), for the others: at the top dose re-replication activation, hits mostly activators | 340,000 compounds, 1.8% hits | AID 624297; note: potency is the fitted concentration of half-maximal effect; % of control where 0% means no effect; nearly all actives have a fitted effect of over 55% in size
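Per well, 250 cells were exposed to pinned compound for 48 hr. Nuclear DNA was visualised with Hoechst (40 min, 37 C) and total object intensity recorded by fluorescence scanning.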
MCF10A rerep: inducers of DNA re-replication in MCF 10A breast cells; MCF 10A DNA re-replication, Hoechst nuclear intensity, 48 h; Potency, µM (highest dose often 46.1 µM), inactives show top-dose activity, positive = re-replication, hits mostly activators; 350,000 compounds, 2.9% hits; AID 624296; note: potency is the fitted concentration of half-maximal effect; % of control where 0% means no effect; nearly all actives have a fitted effect of over 50% in size
VP16 counter: Gal4-VP16 reporter inhibition counter-screen | Drosophila S2 Gal4-VP16 UAS-luciferase, luminescence, 20 h | Potency, µM (highest dose often 53.6 µM), for the others: top-dose activity, negative = inhibition, most hits filed as inhibitors | 310,000 compounds, 3.5% hits | AID 2546;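 note: Gal4-VP16 expression switched on by copper sulfate through the metallothionein promoter; potency is the fitted concentration of half-maximal effect; % is set by controls: 0 for no effect and ±100 for the full control effect; nearly all actives have a fitted effect of over 50% in size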
IL1B secr inh: blocks inflammasome-driven IL-1 beta release | AID 743279 | THP-1 LPS/ATP IL-1B secretion, AlphaLISA, 16 h; active compounds read low | 360,000 compounds, 4.7% hits | activity change, % at 57.5 µM; in the data active = activity change below about -50%; inconclusive = mostly about -30% to -49%; note: % is set by controls: 0 for no effect and ±100 for the full control effect
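Secreted IL-1B measured by AlphaLISA bead assay after 16 h compound exposure of THP-1 cells; compounds (final up to 57.5 uM) added 1 h before LPS (250 ng/mL) and ATP (1.25 mM) stimulation; lower signal means less secretion.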
RORg inh: inhibitors of mouse ROR gamma transcriptional activity; P51450; Drosophila S2 Gal4-RORgamma UAS-luciferase reporter, 20 h; Potency, µM (doses to about 53.6 µM), inactives show at the highest dose activity change, negative = inhibition, hits mostly inhibitors; 310,000 compounds, 5.4% hits; note: potency is the fitted concentration of half-maximal effect; % is set by controls: 0 for no effect and ±100 for the full control effect; nearly all actives have a fitted effect of over 60% in size
Target sequence (P51450 whole entry, looked up, the tested form may be a part): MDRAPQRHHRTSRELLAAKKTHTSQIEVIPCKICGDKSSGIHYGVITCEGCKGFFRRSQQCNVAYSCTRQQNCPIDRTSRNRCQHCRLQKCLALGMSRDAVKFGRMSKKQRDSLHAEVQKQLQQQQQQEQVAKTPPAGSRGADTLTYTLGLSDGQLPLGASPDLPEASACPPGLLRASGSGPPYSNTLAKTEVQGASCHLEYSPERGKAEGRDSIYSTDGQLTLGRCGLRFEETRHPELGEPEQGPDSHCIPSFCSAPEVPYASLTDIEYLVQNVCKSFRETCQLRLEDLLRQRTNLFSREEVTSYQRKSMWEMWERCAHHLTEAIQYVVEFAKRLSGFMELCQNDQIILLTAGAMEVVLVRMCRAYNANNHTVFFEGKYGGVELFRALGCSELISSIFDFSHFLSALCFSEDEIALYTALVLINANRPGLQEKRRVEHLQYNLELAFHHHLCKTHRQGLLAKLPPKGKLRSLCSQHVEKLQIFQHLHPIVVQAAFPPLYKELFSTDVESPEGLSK
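Compounds are pin-transferred onto Drosophila Schneider cells expressing a copper-inducible Gal4–ROR gamma transactivation domain fusion. After 1 hr, copper sulfate is added to 700 uM final; luciferase is read 20 hr later.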
An asterisk follows results filed as active; u = inconclusive; x = not tested or not shown; [ ] = remark or other dose. Unless noted, calls come from the whole dose curve; as a rule, active = well fitted curve in the direction sought with a large enough effect; inconclusive = small, poorly fitted or top-dose-only effect, or another doubt; inactive = no such curve, though single readings can be large; an effect the other way counts as inactive or inconclusive.

SMILES	SW480 rerep	MCF10A rerep	VP16 counter	IL1B secr inh	RORg inh
O=C(NCc1ccccc1)c1cc(C2COCCN2C(=O)OCCF)on1 (configuration not stated)	x	x	x	17	x
CNC(=O)c1c(NC(=O)C2=COCCO2)sc(C)c1C	-5%	-1%	x	-13	x
COc1cc(OC)c2c(c1)OC(c1ccccc1)CC2=O (configuration not stated)	x	x	-12%	x	23%
Cc1[nH]c(-c2ccc(F)cc2)cc1C(=O)N1CCN(c2ccc(Cl)cc2)CC1	-2%	5.8µM*	2%	-29	u
COc1cccc(-n2nc(C#N)c(Cl)cc2=O)c1	u	4.5µM*	7.1µM*	-101*	3.5µM*
Cc1ccc(SC/C(O)=C(\C#N)c2nc3ccccc3n2C)cc1	21%	18%	6.3µM*	-16	7.9µM*
COc1cc(C(O)c2nc(-c3cccc(NC(C)=O)c3)cs2)ccc1F (configuration not stated)	x	x	x	19	x
Cc1occc1-c1nnc(SCC(=O)Nc2ccccc2N2CCCCC2)n1C	20%	9%	3%	-53*	u
CSc1ccccc1C(=O)Nc1nc2ccccc2[nH]1	1%	0%	u	3	5µM*
CC(C)[C@H](NC(=O)c1ccc(Cl)cc1Cl)C(=O)OCc1nc2ccsc2c(=O)[nH]1	-17%	0%	x	30	x
O=C(CCS(=O)(=O)Cc1ccccc1)Nc1nncs1	21µM*	u	-9%	10	-25%
COc1ccc(/C(C)=N/NC(=S)NCc2ccco2)cc1	-1%	-1%	5.6µM*	-26	2.8µM*
NNC(=O)c1nn(-c2ccc(Cl)cc2)cc1O	21µM*	7%	-10%	-15	-31%
CCOc1ccc(N(C)Cc2cc(=O)oc3ccc(OCC)cc23)cc1	-2%	5%	2%	-9	10%
CC(C)(C)C(=O)Cn1ncc(N2CCCC2)c(Br)c1=O	-1%	2%	-15%	8	-37%
CCCCn1c(N)c(N(Cc2ccccc2OC)C(=O)c2ccc([N+](=O)[O-])s2)c(=O)[nH]c1=O	21µM*	u	x	65	x
CC(CC(=O)N1CCN(c2ccccc2)CC1)S(=O)(=O)c1ccc2c(c1)NC(=O)CO2 (configuration not stated)	8%	10%	-19%	22	u
COc1ccc(/C=N/NC(=S)Nc2ccccc2)cc1COc1ccccc1F	9%	15%	3.2µM*	x	2.2µM*
CCC(C)c1ccc(OCc2ccc(C(=O)O)o2)cc1 (configuration not stated)	-4%	8%	u	17	14µM*
CCOc1ccc(NC(=O)CN2CCN(CC(=O)Nc3ccc(Cl)c(C(F)(F)F)c3)CC2)cc1	u	u	u	-59*	3%
COc1ccc(C(CNC(=O)c2cccc(S(=O)(=O)N3CCCC(C)C3)c2)N(C)C)cc1 (configuration not stated)	-1%	1%	x	-55*	x
Cc1cccc(-c2cccc(NC(=O)C3CCCN(C(=O)c4ocnc4C)C3)c2)c1 (configuration not stated)	21%	2%	1%	0	u
COCC(=O)N/N=C\c1ccccc1OC/C=C/c1ccccc1	u	104%	-17%	41	-4%
O=C(NC1CCCCC1)c1ccc([N+](=O)[O-])o1	u	16µM*	-3%	x	-18%
Cc1ccc(OCc2nnc(SCC(=O)Nc3cc(C)on3)n2C)cc1	1%	0%	-1%	0	-3%
SMILES	SW480 rerep	MCF10A rerep	VP16 counter	IL1B secr inh	RORg inh
COC(=O)c1cn(C(=O)c2ccc(C)cc2C)c2ccccc12	8.2µM*	4.6µM*	-3%	16	-24%
O=[N+]([O-])c1cccnc1N1CCC(c2cc(-c3cccc(C(F)(F)F)c3)n[nH]2)CC1	u	u	u	u	13µM*
CCCCn1c(=N)n(CC(O)COc2ccc(C)cc2)c2ccccc21 (configuration not stated)	22%	5%	-6%	-73*	20%
COc1ccc2nc(C)cc(SCC(=O)NNC(=O)COc3cccc4ccccc34)c2c1	x	u	8.9µM*	-11	u
COc1ccc2nc(NNC(=O)COc3ccccc3)sc2c1	0%	0%[9.22 µM]	-7%	22	7.1µM*
COc1ccc(NC(=O)c2ccc(NC(=O)CN3CCC(C(N)=O)CC3)cc2)cc1	-2%	-3%	x	-6	x
CCN(CC)CC(=O)Nc1ccc(/C(C)=N/NC2=NCCN2)cc1	18µM*	23µM*	5%	u	-7%
CC(=O)c1sc(NC(=O)C2CCN(C(=O)c3ccc(F)cc3)CC2)nc1-c1ccccc1	16%	u	x	0	x
C[C@H](NC(=O)C1CCN(S(=O)(=O)c2ccccc2)CC1)C(=O)NCc1ccncc1	x	x	x	-4	x
O=C(CCS(=O)(=O)c1ccccc1)Nc1nc2cc3c(cc2s1)OCO3	u	u	u	-52*	7%
COc1ccc(CCn2c(-c3ccc(Cl)cc3)n[nH]c2=S)cc1OC	-6%	0%	u	24	1.6µM*
CCN(CC)CCCNC(=O)c1cc2c(=O)n(C)c3ccccc3c2n1C	16%	u	-1%	-87*	-35%
Cc1ccc(NC(=O)COC(=O)C2(c3ccc(Cl)cc3)CCCC2)cc1	u	21µM*	u	u	u
Cc1c(Cl)cccc1NC(=S)Nn1cnnc1	3%	3%	-9%	u	u
COc1ccc(CN(C(=O)c2snc(C(N)=O)c2N)C(C(=O)NC2CCCC2)c2cc(OC)ccc2OC)cc1 (configuration not stated)	8%	2%	-3%	-15	34%
Cc1onc(-c2ccccc2)c1C(=O)OCC(=O)Nc1ccccc1Cl	x	x	x	-1	x
Cc1cc(C(C)(C)C)ccc1OCCN1CCCC1	0%	u	-1%	-8	1%
CCCCCN(C(=O)CCC(=O)OC(C)C(=O)Nc1ccccc1C)c1c(N)n(CCCC)c(=O)[nH]c1=O (configuration not stated)	x	x	x	-26	x
CCOC(=O)c1ccc(NC(=O)C2CCCN(S(=O)(=O)c3ccc(F)cc3)C2)cc1 (configuration not stated)	0%	u	-5%	-64*	u
COc1cc(NC(=O)C2CSC3(C)CCC(=O)N23)c(OC)cc1Cl (configuration not stated)	-4%	11%	x	-1	x
COC(=O)Cn1cnc2c(cnn2-c2ccc(C)cc2)c1=O	-2%	-4%	-9%	-21	32%
N#CCCn1cc(C(=O)Nc2ccccc2Br)c(-c2cc3ccccc3o2)n1	u	u	7.9µM*	-10	u

Screening results: PubChem BioAssay, National Center for Advancing Translational Sciences (NCATS)
